An excerpt weighted towards active compounds, which were near 1.7% of everything screened.
GLP-1R agonist = qHTS of GLP-1 Receptor Agonists | Glucagon-like peptide 1 receptor (Homo sapiens), P43220 | HEK293 GLP-1R CRE-luciferase, luminescence, 4-6 h; cells express a hypersensitive GLP-1R form | Potency, µM (series often up to 45.6 µM), usual class: activators | actives 0.007% (n = 380,000) | AID 624172, 2012
GLP1R inv ag = qHTS of GLP-1 Receptor Inverse Agonists (Inhibition Mode); HEK293 GLP-1R CRE-luciferase, luminescence, 24 h; GLP-1R form is constitutively active; AID 624417, 2012; actives 1.6% (n = 410,000); Potency, µM (top dose mostly 38.3 µM), actives largely listed as inhibitors; note: nearly all actives have a fitted effect of over 55% in size
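Cells are plated, allowed 12 hours at 37 deg C, then treated with compounds for 24 hr before luciferase detection reagent is added and luminescence is read after 12 min at room temperature. The HEK293 line carries constitutively active GLP-1R with a cAMP-responsive reporter.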
GLP1R cytotox = qHTS of GLP-1 Receptor Inverse Agonists: Cytotox Screen; Potency, µM (doses to about 38.3 µM), usual class: inhibitors; HEK293 cAMP-luciferase reporter cells, luminescence, 24 h; actives 0.13% (n = 410,000);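 note: loss of luciferase light is scored as toxicity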
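Step one: seed cells (200 cells/uL, DMEM with 10% Nu serum, 1% pen-strep). Step two: 12-hour incubation at 37 deg C. Step three: pin 23 nL compound, incubate 24 hr. Step four: add luciferase reagent, read luminescence 12 min later.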
PTHR1 agonist = qHTS for PTHR1 Agonists: Primary Screen. HEK293 GP2 PTHR1 cells, GloSensor cAMP luminescence, 1 h. Potency, µM (series often up to 115 µM), actives largely listed as activators. actives 0.075% (n = 410,000); note: nearly all actives have a fitted effect of over 55% in size
Target sequence (Q03431 whole entry, looked up): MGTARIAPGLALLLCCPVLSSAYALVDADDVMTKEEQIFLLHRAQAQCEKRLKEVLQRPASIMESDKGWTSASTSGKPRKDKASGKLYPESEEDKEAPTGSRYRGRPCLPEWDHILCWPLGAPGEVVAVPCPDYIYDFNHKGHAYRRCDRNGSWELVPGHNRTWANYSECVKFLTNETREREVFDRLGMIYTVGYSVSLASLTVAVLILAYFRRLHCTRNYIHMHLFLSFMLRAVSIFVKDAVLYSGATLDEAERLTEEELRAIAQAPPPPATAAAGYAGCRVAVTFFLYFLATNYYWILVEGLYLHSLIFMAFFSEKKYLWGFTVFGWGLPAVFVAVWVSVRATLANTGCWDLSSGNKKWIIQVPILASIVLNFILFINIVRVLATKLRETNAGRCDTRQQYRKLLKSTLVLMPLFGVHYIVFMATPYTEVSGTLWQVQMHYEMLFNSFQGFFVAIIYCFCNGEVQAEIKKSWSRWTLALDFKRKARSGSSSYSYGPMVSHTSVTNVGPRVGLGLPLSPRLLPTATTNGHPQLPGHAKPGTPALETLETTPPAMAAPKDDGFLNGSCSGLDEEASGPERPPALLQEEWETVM
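HEK-293-derived GP2 cells expressing PTHR1 and a GloSensor cAMP reporter, 3,000/well, plated overnight, given luciferin plus IBMX (each 0.5 mM as added) for 1 h at 37 °C, then compound for 1 h at 37 °C. Luminescence was read after 15 min at room temperature.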
Each line names hits and unclear results; the compound was inactive in the other large screens; ! = not active in a repeat. Calls come from the whole dose curve; as a rule, active = well fitted curve in the direction sought with a large enough effect; inconclusive = small, poorly fitted or top-dose-only effect, or another doubt; inactive = no such curve, though single readings can be large; an effect the other way counts as inactive or inconclusive.

Cc1noc(C)c1C(=O)OCC(=O)c1c[nH]c2ccccc12	none
COc1ccc(OC)c(CCNC(=O)CCC(=O)N2CCOc3ccc(C)cc32)c1	GLP1R inv ag inconclusive
Oc1ccc(C(=S)N2CCN(Cc3ccccc3)CC2)cc1	none
Cc1cc(-c2nnc(SCC(=O)N3C(C)CCCC3C)o2)no1 (configuration not stated)	none
O=C(NCCOc1ccc2ccccc2c1)c1cncc(Br)c1	GLP1R inv ag inconclusive
O=C(Oc1ccccc1)c1cccc2cccc(C(=O)Oc3ccccc3)c12	GLP1R inv ag 10µM
C=CCc1cc(Cl)ccc1OCCNCCCOC	GLP1R inv ag 4.47µM, GLP1R cytotox inconclusive
CC(C)C[C@H]1CNC(=S)N1CC1CCN(CCC23CC4CC(CC(C4)C2)C3)CC1	GLP1R inv ag 10µM
C[C@@]12C(=O)N(c3ccc(F)cc3)C(=O)N1[C@@H]1c3ccccc3OC[C@@H]1[C@H]2c1ccccc1	GLP1R inv ag 10µM
COc1ccc(-c2csc(NC(=O)c3ccccc3NS(=O)(=O)c3ccc(C)cc3)n2)cc1	GLP1R inv ag 4.47µM
COCCCNCCCCSc1ccc(Cl)cc1	GLP1R inv ag 11.2µM
CCN(CC)CCCNC(=O)CCC(=O)NNc1nc2ccccc2c2nc(C)nn12	GLP1R cytotox 7.9µM!
S=C(Nc1ccc(Oc2ccccc2)cc1)NC1CCCCCC1	GLP1R inv ag 10µM, GLP1R cytotox inconclusive
COc1ccc2nc(C(c3ccc(C)cc3)n3c(-c4ccccc4Br)nc4ccccc43)[nH]c2c1 (configuration not stated)	GLP1R inv ag inconclusive
CN(C)C=NC(=O)c1[nH]c2ccc(Cl)cc2c1-c1ccccc1	GLP1R inv ag 11µM, GLP1R cytotox inconclusive
N#C/C(=C(/O)COC(=O)CSc1ccc2ccccc2c1)c1nc2ccccc2[nH]1	GLP1R inv ag 7.94µM, GLP1R cytotox inconclusive
O=C(Nc1cccc(S(=O)(=O)N2CCCCC2)c1)Nc1ccc(Cl)cc1Cl	GLP1R inv ag 3.5µM, GLP1R cytotox inconclusive
COc1ccc(N(CCC(=O)Nc2ccccc2F)S(=O)(=O)c2ccc(C)cc2C)cc1	GLP1R inv ag 10µM
CCC1=Nc2cc(C(=O)NCc3ccc(C)cc3)ccc2Sc2ccc(C)cc21	GLP1R inv ag 7.1µM (no result: GLP-1R agonist)
COC(=O)C1=C(C)N(c2ccc(OC)cc2)C(C)=C(C(=O)OC)C1c1ccccc1	GLP1R inv ag 8.9µM
Cc1cccc(-n2ncc3c(N4CCOCC4)ncnc32)c1	GLP1R inv ag 3.16µM
CCOC(=O)CCc1ccc(NC(=O)/C=C/c2ccc([N+](=O)[O-])o2)cc1	GLP1R inv ag inconclusive, GLP1R cytotox 11µM
O=C(NCCCN1CCOCC1)c1ccc2c(=O)n(-c3ccc(F)c(Cl)c3)c(=S)[nH]c2c1	none
Cc1ccccc1C(=O)N1CCC[C@H]1C(=O)N1CCC[C@H]1C(=O)NCc1ccccn1	none
OCCC1CN(Cc2nc(-c3ccccc3)cs2)CCN1CCc1ccccc1 (configuration not stated)	GLP1R inv ag 10µM
[O-]/C(=C(\C(=S)Nc1ccc(SC(F)F)cc1)[n+]1cccc(CO)c1)c1ccc(Cl)s1	GLP1R inv ag 5µM, GLP1R cytotox inconclusive
Cc1cccc(C)c1OCC(=O)OC/C(O)=C(\C#N)c1nc2ccccc2[nH]1	GLP1R inv ag inconclusive, GLP1R cytotox inconclusive
CC1CCCCC1NCC#CCOc1ccc(Cl)cc1 (configuration not stated)	GLP1R inv ag 11.2µM
O=[N+]([O-])c1ccc(N/N=C2\CC3CC=CC23)c([N+](=O)[O-])c1 (configuration not stated)	none
O=c1c2ccccc2sc2ccc(NCCCN3CCOCC3)cc12	GLP1R inv ag inconclusive
O=C(O[C@H]1CN2CCC1CC2)N1CCc2ccccc2[C@@H]1c1ccccc1	none (no result: GLP1R inv ag, GLP1R cytotox, PTHR1 agonist)
Cc1ccc(Nc2c(-c3ccsc3)nc3c(C)cccn23)cc1	GLP1R inv ag inconclusive (no result: GLP-1R agonist)

Source: PubChem
